Experimental data: PubChem BioAssay (NCI)
Compounds without any hit were thinned out: in the full panel of roughly 83,000, 20% have a hit.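 Values shown are percent growth following 48 h exposure of cells in 96-well plates to a single concentration of compound; below 10 was considered active.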 Unmarked numbers belong to inactive results. The source made the active and inactive calls.

Key:
Assay in all cases: NCI-60 one-dose screen, 48 h (100 = growth as untreated, 0 = no growth, -100 = all killed)
Conditions in all cases: 10 µM
SR leukemia = tested on: SR leukemia
RPMI-8226 leukemia = tested on: RPMI-8226 leukemia
OVCAR-8 ovarian = tested on: OVCAR-8 ovarian
OVCAR-5 ovarian = tested on: OVCAR-5 ovarian
OVCAR-4 ovarian = tested on: OVCAR-4 ovarian
SK-OV-3 ovarian = tested on: SK-OV-3 ovarian
IGROV1 ovarian = tested on: IGROV1 ovarian
OVCAR-3 ovarian = tested on: OVCAR-3 ovarian
HS 578T breast = tested on: HS 578T breast
NCI/ADR-RES ovarian = tested on: NCI/ADR-RES ovarian
T-47D breast = tested on: T-47D breast
BT-549 breast = tested on: BT-549 breast
MDA-MB-435 melanoma = tested on: MDA-MB-435 melanoma
SW-620 colon = tested on: SW-620 colon
MCF7 breast = tested on: MCF7 breast
HCT-116 colon = tested on: HCT-116 colon
HCC-2998 colon = tested on: HCC-2998 colon
KM12 colon = tested on: KM12 colon
MDA-MB-468 breast = tested on: MDA-MB-468 breast

Which results are given for `O=c1[nH]c2ccccc2cc1CSc1ccc(Nc2nccc(-c3ccc(C(F)(F)F)cc3)n2)cc1`?
growth (SR leukemia): 64.7%; growth (RPMI-8226 leukemia): 69.5%; growth (OVCAR-8 ovarian): -25.9% (active); growth (OVCAR-5 ovarian): 36%; growth (OVCAR-4 ovarian): -60.3% (active); growth (SK-OV-3 ovarian): 79.5%; growth (IGROV1 ovarian): 35.7%; growth (OVCAR-3 ovarian): -61.1% (active); growth (HS 578T breast): -8.2% (active); growth (NCI/ADR-RES ovarian): 11.9%; growth (T-47D breast): 18.8%; growth (BT-549 breast): 31.7%; growth (MDA-MB-435 melanoma): 63.3%; growth (SW-620 colon): 31%; growth (MCF7 breast): 25.3%; growth (HCT-116 colon): 6.96% (active); growth (HCC-2998 colon): 48.1%; growth (KM12 colon): 46.8%; growth (MDA-MB-468 breast): -17.5% (active)

How did the growth (SR leukemia) turn out when `CC(=O)c1cc(C(=O)c2ccc3c(c2)NC(=O)CO3)n2ccc3ccccc3c12` was run?
The growth was 63.2%.

What about the growth (RPMI-8226 leukemia) of the same compound?
The growth was 62.7%.

What about the growth (OVCAR-8 ovarian) of the same compound?
Its growth is 50.3%.

What about the growth (OVCAR-5 ovarian) of the same compound?
The growth was 85.7%.

And the growth (OVCAR-4 ovarian)?
The growth was 47.9%.

What about the growth (SK-OV-3 ovarian) of the same compound?
Its growth is 108%.

And the growth (IGROV1 ovarian)?
The growth was 96.2%.

What about the growth (OVCAR-3 ovarian) of the same compound?
The growth was 118%.

And the growth (HS 578T breast)?
The growth was 63.1%.

What about the growth (NCI/ADR-RES ovarian) of the same compound?
Its growth is 69%.

And the growth (T-47D breast)?
Its growth is 75.3%.

What about the growth (BT-549 breast) of the same compound?
Its growth is 78.3%.

What about the growth (MDA-MB-435 melanoma) of the same compound?
Its growth is 80.5%.

And the growth (SW-620 colon)?
Its growth is 93.1%.

What about the growth (MCF7 breast) of the same compound?
The growth was 64%.

And the growth (HCT-116 colon)?
Its growth is 45%.

What about the growth (HCC-2998 colon) of the same compound?
The growth was 87.8%.

What about the growth (KM12 colon) of the same compound?
Its growth is 51.5%.

And the growth (MDA-MB-468 breast)?
Its growth is 50%.

For `O=C(Nc1ccc(Cl)c([N+](=O)[O-])c1)Nc1ccc(Cl)c([N+](=O)[O-])c1`, which growth (SR leukemia) is on record?
The growth was 12.4%.

And the growth (RPMI-8226 leukemia)?
The growth was -20.5% (active).

What about the growth (OVCAR-8 ovarian) of the same compound?
The growth was 20.7%.

And the growth (OVCAR-5 ovarian)?
The growth was 49.8%.

And the growth (OVCAR-4 ovarian)?
Its growth is 23.2%.

What about the growth (SK-OV-3 ovarian) of the same compound?
The growth was 79.4%.

And the growth (IGROV1 ovarian)?
The growth was 15.3%.

What about the growth (OVCAR-3 ovarian) of the same compound?
The growth was 9.61% (active).

What about the growth (HS 578T breast) of the same compound?
Its growth is 45.1%.

And the growth (NCI/ADR-RES ovarian)?
Its growth is 6.5% (active).

And the growth (T-47D breast)?
Its growth is 1.86% (active).

And the growth (BT-549 breast)?
Its growth is -11.6% (active).

What about the growth (MDA-MB-435 melanoma) of the same compound?
The growth was 13.3%.

What about the growth (SW-620 colon) of the same compound?
Its growth is 18.7%.

And the growth (MCF7 breast)?
Its growth is -5.85% (active).

What about the growth (HCT-116 colon) of the same compound?
Its growth is 9.36% (active).

And the growth (HCC-2998 colon)?
Its growth is 12.7%.

What about the growth (KM12 colon) of the same compound?
The growth was 5.87% (active).

For `COc1cc2c3c(n(CCCn4ccnc4)c(=O)c2cc1OC)-c1nc2c(cc1C3=O)OCO2`, which growth (SR leukemia) is on record?
Its growth is 13.8%.

What about the growth (RPMI-8226 leukemia) of the same compound?
Its growth is 44.3%.

What about the growth (OVCAR-8 ovarian) of the same compound?
Its growth is 43.6%.

And the growth (OVCAR-5 ovarian)?
The growth was 57.2%.

What about the growth (OVCAR-4 ovarian) of the same compound?
Its growth is 80.9%.

And the growth (SK-OV-3 ovarian)?
Its growth is 18.3%.

And the growth (IGROV1 ovarian)?
The growth was 56%.

What about the growth (OVCAR-3 ovarian) of the same compound?
Its growth is 48.5%.

And the growth (HS 578T breast)?
The growth was 119%.

What about the growth (NCI/ADR-RES ovarian) of the same compound?
The growth was 84.2%.

What about the growth (T-47D breast) of the same compound?
The growth was 21.8%.

And the growth (BT-549 breast)?
Its growth is 29.6%.

What about the growth (MDA-MB-435 melanoma) of the same compound?
The growth was 52.2%.

What about the growth (SW-620 colon) of the same compound?
Its growth is 37%.

And the growth (MCF7 breast)?
Its growth is 7.42% (active).

What about the growth (HCT-116 colon) of the same compound?
The growth was 30.4%.

What about the growth (HCC-2998 colon) of the same compound?
The growth was 72.2%.

And the growth (KM12 colon)?
Its growth is 59.6%.

Which growth (SR leukemia) does the source give for `COc1ccc(/C=C/C(=O)c2ccc(N3CCN(C)CC3)cc2)c(C(F)(F)F)c1` here?
The growth was 7.12% (active).

And the growth (RPMI-8226 leukemia)?
The growth was 0.333% (active).

And the growth (OVCAR-8 ovarian)?
The growth was 49.6%.

What about the growth (OVCAR-5 ovarian) of the same compound?
Its growth is 86.4%.

And the growth (OVCAR-4 ovarian)?
The growth was 43.9%.

What about the growth (SK-OV-3 ovarian) of the same compound?
Its growth is 63.7%.

What about the growth (IGROV1 ovarian) of the same compound?
The growth was 55%.

What about the growth (OVCAR-3 ovarian) of the same compound?
Its growth is 46.9%.

And the growth (HS 578T breast)?
The growth was 18.8%.

And the growth (NCI/ADR-RES ovarian)?
Its growth is 59.3%.

And the growth (T-47D breast)?
The growth was 39.7%.

What about the growth (BT-549 breast) of the same compound?
Its growth is 40.7%.

What about the growth (MDA-MB-435 melanoma) of the same compound?
The growth was -54.9% (active).

What about the growth (SW-620 colon) of the same compound?
The growth was -80% (active).

What about the growth (MCF7 breast) of the same compound?
The growth was -54.1% (active).

And the growth (HCT-116 colon)?
Its growth is 11.4%.

What about the growth (HCC-2998 colon) of the same compound?
Its growth is -49.4% (active).

And the growth (KM12 colon)?
The growth was 8.95% (active).

How did the growth (SR leukemia) turn out when `N#Cc1c(NC(=O)c2ccc(C(F)(F)F)cc2)sc2c1CCC(=O)C2` was run?
The growth was 11.3%.

What about the growth (RPMI-8226 leukemia) of the same compound?
Its growth is 7.34% (active).

What about the growth (OVCAR-8 ovarian) of the same compound?
The growth was -32.3% (active).

And the growth (OVCAR-5 ovarian)?
Its growth is -80.6% (active).

What about the growth (OVCAR-4 ovarian) of the same compound?
The growth was -24.6% (active).

What about the growth (SK-OV-3 ovarian) of the same compound?
Its growth is -54.1% (active).

And the growth (IGROV1 ovarian)?
The growth was -79.3% (active).

And the growth (OVCAR-3 ovarian)?
Its growth is -92.9% (active).

And the growth (HS 578T breast)?
Its growth is -27.1% (active).

And the growth (NCI/ADR-RES ovarian)?
Its growth is -44.8% (active).

And the growth (T-47D breast)?
Its growth is -36.9% (active).

What about the growth (BT-549 breast) of the same compound?
The growth was -80.6% (active).

What about the growth (MDA-MB-435 melanoma) of the same compound?
The growth was -41.4% (active).

What about the growth (SW-620 colon) of the same compound?
Its growth is -63% (active).

What about the growth (MCF7 breast) of the same compound?
Its growth is -16.9% (active).

What about the growth (HCT-116 colon) of the same compound?
Its growth is -46.3% (active).

And the growth (HCC-2998 colon)?
Its growth is -96.7% (active).

What about the growth (KM12 colon) of the same compound?
The growth was -36.3% (active).

What about the growth (MDA-MB-468 breast) of the same compound?
Its growth is -71% (active).

Which results are given for `Brc1ccc(N/N=C/c2c[nH]c3ccccc23)nc1`?
growth (SR leukemia): 2.45% (active); growth (RPMI-8226 leukemia): 2.19% (active); growth (OVCAR-8 ovarian): 44.3%; growth (OVCAR-5 ovarian): 45.4%; growth (OVCAR-4 ovarian): 41.5%; growth (SK-OV-3 ovarian): 71%; growth (IGROV1 ovarian): 1.99% (active); growth (OVCAR-3 ovarian): 19.5%; growth (HS 578T breast): 51.7%; growth (NCI/ADR-RES ovarian): 5.81% (active); growth (T-47D breast): 25.7%; growth (BT-549 breast): -2.29% (active); growth (MDA-MB-435 melanoma): 30.4%; growth (SW-620 colon): 20.8%; growth (MCF7 breast): 9.88% (active); growth (HCT-116 colon): 6.45% (active); growth (HCC-2998 colon): -1.13% (active); growth (KM12 colon): 0.217% (active); growth (MDA-MB-468 breast): -35.5% (active)

For `CC(C)(C)c1ccc(NCc2cn(-c3ccc(C(=O)O)cc3)nc2-c2ccc(C#N)cc2)cc1`, which growth (SR leukemia) is on record?
Its growth is 5.39% (active).

And the growth (RPMI-8226 leukemia)?
Its growth is 14.6%.

What about the growth (OVCAR-8 ovarian) of the same compound?
The growth was 28.5%.

And the growth (OVCAR-5 ovarian)?
Its growth is 32.6%.

What about the growth (OVCAR-4 ovarian) of the same compound?
The growth was 36.7%.

And the growth (SK-OV-3 ovarian)?
Its growth is 112%.

And the growth (IGROV1 ovarian)?
The growth was 36.5%.

What about the growth (OVCAR-3 ovarian) of the same compound?
Its growth is 19.7%.

What about the growth (HS 578T breast) of the same compound?
The growth was 37.4%.

What about the growth (NCI/ADR-RES ovarian) of the same compound?
The growth was 11.7%.

What about the growth (T-47D breast) of the same compound?
The growth was 21.4%.

And the growth (BT-549 breast)?
Its growth is -2.13% (active).

And the growth (MDA-MB-435 melanoma)?
The growth was 34%.

What about the growth (SW-620 colon) of the same compound?
The growth was 32.2%.

And the growth (MCF7 breast)?
Its growth is 6.04% (active).

What about the growth (HCT-116 colon) of the same compound?
Its growth is -13.9% (active).

And the growth (HCC-2998 colon)?
The growth was -66.6% (active).

What about the growth (KM12 colon) of the same compound?
Its growth is -38.3% (active).

And the growth (MDA-MB-468 breast)?
Its growth is 19%.
